Data reported in ChEMBL document CHEMBL4808148, “HDAC6 screening dataset using tau-based substrate in an enzymatic assay yields selective inhibitors and activators” (2021).
The campaign covered roughly 5,600 compounds. About 390 (7%) showed an effect of 50% or more. This excerpt belongs to a sample that is enriched for strong results.

Columns and labels:
[1] = target: T1, Protein deacetylase HDAC6 (Homo sapiens) (UniProt Q9UBN7); conditions: at 10 µM
T1 sequence (whole entry): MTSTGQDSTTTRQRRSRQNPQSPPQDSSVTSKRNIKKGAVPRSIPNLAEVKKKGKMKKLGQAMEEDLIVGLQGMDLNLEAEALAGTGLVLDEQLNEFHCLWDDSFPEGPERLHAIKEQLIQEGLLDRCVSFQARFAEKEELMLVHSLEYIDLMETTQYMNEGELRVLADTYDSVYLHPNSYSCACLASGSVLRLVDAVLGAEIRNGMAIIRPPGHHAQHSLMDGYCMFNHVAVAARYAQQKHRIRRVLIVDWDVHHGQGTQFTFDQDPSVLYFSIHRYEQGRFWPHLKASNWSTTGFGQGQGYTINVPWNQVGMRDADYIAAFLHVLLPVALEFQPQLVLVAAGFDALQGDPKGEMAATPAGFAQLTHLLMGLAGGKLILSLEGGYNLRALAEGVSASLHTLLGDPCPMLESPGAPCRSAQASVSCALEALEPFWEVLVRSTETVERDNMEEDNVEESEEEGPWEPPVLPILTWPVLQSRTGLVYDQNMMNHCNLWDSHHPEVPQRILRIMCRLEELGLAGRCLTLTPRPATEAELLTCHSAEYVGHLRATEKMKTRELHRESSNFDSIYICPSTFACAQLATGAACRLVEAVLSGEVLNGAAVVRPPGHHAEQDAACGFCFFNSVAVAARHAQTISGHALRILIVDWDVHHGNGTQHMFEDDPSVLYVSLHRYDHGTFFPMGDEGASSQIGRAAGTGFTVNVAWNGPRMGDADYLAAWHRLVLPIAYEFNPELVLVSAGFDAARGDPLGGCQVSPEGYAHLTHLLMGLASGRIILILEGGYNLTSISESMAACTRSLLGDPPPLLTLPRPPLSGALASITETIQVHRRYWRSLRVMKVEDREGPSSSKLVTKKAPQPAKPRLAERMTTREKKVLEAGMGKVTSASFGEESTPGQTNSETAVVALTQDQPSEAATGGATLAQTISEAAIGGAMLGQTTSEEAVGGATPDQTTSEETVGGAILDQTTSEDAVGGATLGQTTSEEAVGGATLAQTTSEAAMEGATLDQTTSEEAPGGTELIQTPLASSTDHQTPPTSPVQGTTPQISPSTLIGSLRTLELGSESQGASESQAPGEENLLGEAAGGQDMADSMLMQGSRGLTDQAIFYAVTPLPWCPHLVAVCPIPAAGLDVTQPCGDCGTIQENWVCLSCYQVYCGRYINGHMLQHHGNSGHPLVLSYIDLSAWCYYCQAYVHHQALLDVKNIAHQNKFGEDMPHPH

[2] = target: Protein deacetylase HDAC6 (Homo sapiens) (UniProt Q9UBN7); conditions: at 10 µM; remark: listed apart in the source

Cc1c(CN(C)C(=O)/C=C/c2cnc3c(c2)CCC(=O)N3)oc2ccccc12
inhibition [1]: 77.1%

Cc1ccc2c(c1)Cc1c(C(=O)NN3CCCCC3)nn(-c3ccc(Cl)cc3Cl)c1-2
inhibition [1]: 1.48%

C[C@H](CCC(=O)O)[C@H]1CC[C@H]2[C@@H]3[C@@H](O)C[C@@H]4C[C@H](O)CC[C@]4(C)[C@H]3CC[C@]12C
inhibition [1]: 62.8%

Brc1c(Br)c(Br)c2[nH]nnc2c1Br
inhibition [1]: 55.5%

O=C(O)CCCCCCCCCCCCCCc1ccc(I)cc1
inhibition [1]: 21.6%

CN1[C@@H]2CC[C@H]1C[C@@H](OC(=O)N1Cc3ccccc3NC1=O)C2
inhibition [1]: -7.98%

COc1ccc(Nc2ccn(-c3ccccc3)n2)cc1
inhibition [1]: 101%

CCC(=O)c1ccc(OCC(O)CN2CCN(c3ccccc3)CC2)cc1 (centres undefined)
inhibition [1]: 19.9%

CC(C)c1cc(C(C)C)c(-c2csc(N(CCN(C)C)Cc3cccnc3)n2)c(C(C)C)c1
inhibition [1]: 1.94%

COc1cc(CN2CCN(c3ccc(F)cc3)CC2)cc(OC)c1OC
inhibition [1]: 16.8%

COc1cc(/C=C/C(N)=O)cc(OC)c1OC
inhibition [1]: 13.3%

NC(=O)c1cc[n+](CC2=C(C(=O)[O-])N3C(=O)[C@@H](NC(=O)Cc4cccs4)[C@H]3SC2)cc1
inhibition [1]: -9.58%

CCS(=O)(=O)N(Cc1cccnc1)c1cccc(-c2ccc(C#N)cc2)c1
inhibition [1]: 17%

O=[N+]([O-])c1ccc(Cl)c([N+](=O)[O-])c1
inhibition [1]: 15.2%

Cc1cccc(C)c1NC(=O)CN1CCCCCC1
inhibition [1]: 16.5%

CN1CCN(c2ccc3[nH]c(-c4ccc5[nH]c(-c6ccc(O)cc6)nc5c4)nc3c2)CC1
inhibition [1]: 64%

CN1C[C@@H]2CN(c3ccc(-c4ccccc4)nn3)C[C@@H]2C1
inhibition [1]: 10.2%

CCCCN(CC)c1c([N+](=O)[O-])cc(C(F)(F)F)cc1[N+](=O)[O-]
inhibition [1]: 10.6%

C=CCN1CC[C@]23c4c5ccc(O)c4O[C@H]2[C@@H](OCCOCCOCCOCCOCCOCCOCCOC)CC[C@@]3(O)[C@H]1C5
inhibition [1]: 3.73%

CCN(CC)C(=O)C1(c2ccccc2)CC1CN (centres undefined)
inhibition [1]: -2.35%

Cn1cc(-c2ccc(F)c(C(F)(F)F)c2)nc1C1CCN(c2ncnc3[nH]ncc23)CC1
inhibition [1]: 24%

CCNC(=O)[C@@H]1CCCN1C(=O)[C@H](CCCNC(=N)N)NC(=O)[C@H](CC(C)C)NC(=O)[C@@H](C)NC(=O)[C@H](Cc1ccc(O)cc1)NC(=O)[C@H](CO)NC(=O)[C@H](Cc1c[nH]c2ccccc12)NC(=O)[C@H](Cc1cnc[nH]1)NC(=O)[C@@H]1CCC(=O)N1
inhibition [1]: 41.1%

CCCCC(F)(F)[C@@]1(O)CC[C@H]2[C@@H](CC(=O)[C@@H]2CCCCCCC(=O)O)O1
inhibition [1]: 26.8%

CN1CCN(Cc2ccc(Nc3ncc(Cl)c(Nc4ccccc4S(=O)(=O)N(C)C)n3)cc2)CC1
inhibition [1]: 5.09%

O=C(c1cn(Cc2cncn2Cc2ccc(Br)cc2)cc1-c1cccc2ccccc12)N1CCOCC1
inhibition [1]: -6.62%

N=C(Nc1ccccc1)Nc1ccccc1
inhibition [1]: 15.5%

CS(=O)(=O)c1ccc(-c2cn3ccccc3n2)cc1
inhibition [1]: 99.6%

COc1cc(OC)cc(-c2ccc3c(-c4ccc(F)cc4)n[nH]c3n2)c1
inhibition [1]: 81.7%

CC(=O)Nc1ccc(Cc2ccc(NC(C)=O)cc2)cc1
inhibition [1]: 37.1%

CC1(C)[C@H]2CC[C@@]1(C)[C@H](O)[C@@H]2O (racemic)
inhibition [1]: 31.2%

O=c1c2ccccc2[se]n1-c1ccccc1
inhibition [1]: 107%

CC(C)OC(=O)CNC(=O)[C@H](CS)NC(=O)CC[C@H](N)C(=O)O
inhibition [1]: 45.1%

CC(=O)NS(=O)(=O)c1ccc(NC(=O)c2ccccc2C(=O)O)cc1
inhibition [1]: -8.72%

CCOC(=O)c1c(/C(C#N)=C\N)c2ccc(Cl)c(Cl)c2n1C
inhibition [1]: 0.46%

CNC(=O)c1ccccc1Nc1nc(Nc2ccc3c(c2OC)CCC[C@H](N2CCN(CCO)CC2)C3)ncc1Cl
inhibition [1]: 11.5%

CCCC(CCC)C(=O)NCc1ccc2c(cnn2-c2ccccc2OC)c1
inhibition [1]: -9.99%

CCOC(=O)c1ccc(N(C)c2csc(-c3ccccc3)n2)cc1
inhibition [1]: 30.7%

CN1CC[C@@]2(C)c3cc(OC(=O)Nc4ccccc4)ccc3N(C)[C@@H]12
inhibition [1]: 54%

N=C(N)NCCC[C@H](N)C(=O)O
inhibition [1]: 3.94%

COC1[C@@H](O)[C@@H](O)C(O)[C@H](O)[C@H]1O (some centres undefined)
inhibition [1]: -3.32%

ESCIN, CHEMBL4594473
inhibition [2]: 3.89%

C[C@H]1CN(Cc2ccc(CC(=O)N3CCC(Nc4cccc(F)c4)CC3)cc2)CCN1
inhibition [1]: 44.9%

Cc1ccc(-n2nc(C(C)(C)C)cc2NC(=O)NCc2cc(F)ccc2Oc2ccc3c(cnn3CCO)c2)cc1
inhibition [1]: 30.6%

Cc1ccccc1OCC(O)CNCCOc1ccc(C(N)=O)cc1 (centres undefined)
inhibition [1]: 0.61%

CC(=O)N1CCC(NC(=O)c2ccc(F)cc2)CC1
inhibition [1]: 13.7%

CCCCCCCCCCCCCCCC(=O)OCCC1CCN(CCCN2c3ccccc3Sc3ccc(S(=O)(=O)N(C)C)cc32)CC1
inhibition [1]: 9.91%

COc1cc(-c2ccc(/N=N/c3ccc4c(S(=O)(=O)O)cc(S(=O)(=O)O)c(N)c4c3O)c(OC)c2)ccc1/N=N/c1ccc2c(S(=O)(=O)O)cc(S(=O)(=O)O)c(N)c2c1O
inhibition [1]: 69.8%

C[C@H]1C[C@@H]2[C@H]([C@@H](O)C[C@@]3(C)[C@H]2CC[C@]3(O)C(=O)COC(=O)CCC(=O)O)[C@@]2(C)C=CC(=O)C=C12
inhibition [1]: 27.4%

O=S(=O)(O)c1ccc(O)cc1
inhibition [1]: 4.16%
